# Test results reported in publication PMC7862700, “An all-to-all approach to the identification of sequence-specific readers for epigenetic DNA modifications on cytosine”.
# Legend:
# Assay in all cases: DAPPL (digital affinity profiling via proximity ligation, sequencing); 10 mM Tris-HCl pH 7.5, 50 mM NaCl, 1 mM DTT, 4% glycerol, room temperature, 30 min; GST-TFs on glutathione beads, 16-mer random dsDNA library, 0.1% formaldehyde crosslink after washing; high values mean tight binding
# FEV = target: T1, FEV (Homo sapiens, UniProt Q99581 1-238); conditions: protein: recombinant; tags: N-terminal GST; dsDNA, one strand shown
# T1 sequence: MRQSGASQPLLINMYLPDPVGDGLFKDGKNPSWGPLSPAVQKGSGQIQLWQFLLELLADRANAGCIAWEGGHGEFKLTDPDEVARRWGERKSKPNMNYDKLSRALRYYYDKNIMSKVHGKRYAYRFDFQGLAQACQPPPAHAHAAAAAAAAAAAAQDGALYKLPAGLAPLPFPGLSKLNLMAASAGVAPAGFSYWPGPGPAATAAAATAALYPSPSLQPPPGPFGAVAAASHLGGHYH
# In short: (§1)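 Binding signal is given per hexamer as its read frequency for a factor divided by its frequency in the tag-only sample. GST-fused human transcription factors were expressed in yeast, captured on glutathione beads, barcoded with DNA and pooled with that sample, then incubated with 200 nmole of a 16-mer random double-stranded DNA library in Tris/NaCl/DTT/glycerol buffer for 30 min at room temperature. The pools were then washed, crosslinked, proximity-ligated, amplified by PCR and sequenced on an Illumina NextSeq500.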
# ETV5 = ETV5 (Homo sapiens, UniProt P41161 1-510); conditions: protein: recombinant; tags: N-terminal GST; dsDNA, one strand shown
# Chain of ETV5 (P41161 whole entry): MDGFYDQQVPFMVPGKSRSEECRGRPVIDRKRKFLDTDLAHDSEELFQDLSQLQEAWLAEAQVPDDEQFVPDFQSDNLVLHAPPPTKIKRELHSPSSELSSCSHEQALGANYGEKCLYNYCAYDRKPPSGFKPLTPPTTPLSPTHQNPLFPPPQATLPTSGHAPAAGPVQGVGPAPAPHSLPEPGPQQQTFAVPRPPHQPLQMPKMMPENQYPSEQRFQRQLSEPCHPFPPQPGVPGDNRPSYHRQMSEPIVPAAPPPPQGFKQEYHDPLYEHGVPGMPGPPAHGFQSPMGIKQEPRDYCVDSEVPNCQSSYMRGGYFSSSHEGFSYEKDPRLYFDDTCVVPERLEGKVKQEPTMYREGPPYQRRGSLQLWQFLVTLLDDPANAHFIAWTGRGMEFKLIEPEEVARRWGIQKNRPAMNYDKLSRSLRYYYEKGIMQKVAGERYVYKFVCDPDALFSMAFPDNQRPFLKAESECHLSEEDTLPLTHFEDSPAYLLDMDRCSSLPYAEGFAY
# In short: as §1
# HSF1 = HSF1 (Homo sapiens, UniProt Q00613 1-529); conditions: protein: recombinant; tags: N-terminal GST; chain copies: 3; dsDNA, one strand shown
# Chain of HSF1 (Q00613 whole entry): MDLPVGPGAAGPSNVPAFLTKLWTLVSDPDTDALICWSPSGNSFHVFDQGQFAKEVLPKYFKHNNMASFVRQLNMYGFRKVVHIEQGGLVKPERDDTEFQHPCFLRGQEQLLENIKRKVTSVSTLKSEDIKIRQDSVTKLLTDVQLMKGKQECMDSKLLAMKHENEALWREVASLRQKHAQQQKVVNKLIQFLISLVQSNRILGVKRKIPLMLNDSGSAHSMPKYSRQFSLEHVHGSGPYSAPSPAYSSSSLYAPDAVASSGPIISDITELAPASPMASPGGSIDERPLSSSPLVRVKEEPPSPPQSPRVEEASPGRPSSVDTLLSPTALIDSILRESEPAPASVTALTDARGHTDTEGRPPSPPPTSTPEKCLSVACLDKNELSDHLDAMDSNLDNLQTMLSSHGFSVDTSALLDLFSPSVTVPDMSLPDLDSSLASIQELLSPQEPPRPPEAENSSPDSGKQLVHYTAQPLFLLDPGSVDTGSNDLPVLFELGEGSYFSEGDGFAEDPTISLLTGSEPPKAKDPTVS
# In short: as §1
# SPIC = target: T2, SPIC (Homo sapiens, UniProt Q8N5J4 1-248); conditions: protein: recombinant; tags: N-terminal GST; dsDNA, one strand shown
# T2 sequence: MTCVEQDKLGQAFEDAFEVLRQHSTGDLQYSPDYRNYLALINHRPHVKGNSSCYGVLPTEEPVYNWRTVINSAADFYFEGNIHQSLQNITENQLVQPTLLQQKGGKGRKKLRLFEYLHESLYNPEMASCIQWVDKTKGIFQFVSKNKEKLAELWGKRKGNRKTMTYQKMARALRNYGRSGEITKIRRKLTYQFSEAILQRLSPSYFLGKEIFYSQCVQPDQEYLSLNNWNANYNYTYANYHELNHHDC
# In short: as §1
# ELF4 = ELF4 (Homo sapiens, UniProt Q99607 1-663); conditions: protein: recombinant; tags: N-terminal GST; dsDNA, one strand shown
# Chain of ELF4 (Q99607 whole entry): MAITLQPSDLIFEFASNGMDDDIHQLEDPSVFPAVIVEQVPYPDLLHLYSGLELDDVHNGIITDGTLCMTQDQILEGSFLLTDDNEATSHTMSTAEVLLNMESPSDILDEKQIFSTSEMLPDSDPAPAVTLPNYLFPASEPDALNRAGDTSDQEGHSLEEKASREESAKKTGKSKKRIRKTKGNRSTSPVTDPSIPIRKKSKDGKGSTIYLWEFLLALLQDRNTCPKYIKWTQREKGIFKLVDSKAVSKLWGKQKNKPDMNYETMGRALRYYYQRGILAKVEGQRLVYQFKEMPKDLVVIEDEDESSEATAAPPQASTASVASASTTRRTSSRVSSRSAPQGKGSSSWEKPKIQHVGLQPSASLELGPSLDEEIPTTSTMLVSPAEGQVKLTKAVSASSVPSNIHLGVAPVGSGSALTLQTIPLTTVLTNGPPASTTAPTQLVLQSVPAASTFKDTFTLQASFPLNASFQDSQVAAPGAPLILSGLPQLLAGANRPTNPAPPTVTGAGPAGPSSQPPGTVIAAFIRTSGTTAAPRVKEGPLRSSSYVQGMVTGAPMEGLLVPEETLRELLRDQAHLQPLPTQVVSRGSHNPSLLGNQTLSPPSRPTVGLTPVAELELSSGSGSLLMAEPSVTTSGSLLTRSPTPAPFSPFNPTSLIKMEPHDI
# In short: as §1
# ELK4 = target: T3, ELK4 (Homo sapiens, UniProt P28324-2 1-405); conditions: protein: recombinant; tags: N-terminal GST; dsDNA, one strand shown
# T3 sequence: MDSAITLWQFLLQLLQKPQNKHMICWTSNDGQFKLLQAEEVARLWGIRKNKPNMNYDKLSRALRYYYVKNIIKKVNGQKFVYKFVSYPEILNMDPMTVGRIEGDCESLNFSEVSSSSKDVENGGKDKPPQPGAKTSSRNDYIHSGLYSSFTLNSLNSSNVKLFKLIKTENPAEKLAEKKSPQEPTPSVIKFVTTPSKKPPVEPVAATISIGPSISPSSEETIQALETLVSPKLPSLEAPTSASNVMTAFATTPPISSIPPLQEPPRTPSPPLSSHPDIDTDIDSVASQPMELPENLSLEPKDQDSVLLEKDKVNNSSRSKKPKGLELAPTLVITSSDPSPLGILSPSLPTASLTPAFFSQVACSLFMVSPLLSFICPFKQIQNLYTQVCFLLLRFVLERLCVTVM
# In short: as §1
# ETV2 = target: T4, ETV2 (Homo sapiens, UniProt O00321 1-342); conditions: protein: recombinant; tags: N-terminal GST; dsDNA, one strand shown
# T4 sequence: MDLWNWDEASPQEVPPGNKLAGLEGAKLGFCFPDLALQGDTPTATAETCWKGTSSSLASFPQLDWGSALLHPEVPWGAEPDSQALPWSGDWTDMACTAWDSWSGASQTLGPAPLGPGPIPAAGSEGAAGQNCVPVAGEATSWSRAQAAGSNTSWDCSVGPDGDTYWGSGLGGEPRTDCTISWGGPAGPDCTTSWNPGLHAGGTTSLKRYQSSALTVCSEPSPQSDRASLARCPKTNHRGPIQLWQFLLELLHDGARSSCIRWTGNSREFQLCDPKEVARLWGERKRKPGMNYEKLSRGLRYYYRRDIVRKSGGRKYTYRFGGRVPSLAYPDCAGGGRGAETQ
# In short: as §1
# ELF3 = target: T5, ELF3 (Homo sapiens, UniProt P78545 1-371); conditions: protein: recombinant; tags: N-terminal GST; dsDNA, one strand shown
# T5 sequence: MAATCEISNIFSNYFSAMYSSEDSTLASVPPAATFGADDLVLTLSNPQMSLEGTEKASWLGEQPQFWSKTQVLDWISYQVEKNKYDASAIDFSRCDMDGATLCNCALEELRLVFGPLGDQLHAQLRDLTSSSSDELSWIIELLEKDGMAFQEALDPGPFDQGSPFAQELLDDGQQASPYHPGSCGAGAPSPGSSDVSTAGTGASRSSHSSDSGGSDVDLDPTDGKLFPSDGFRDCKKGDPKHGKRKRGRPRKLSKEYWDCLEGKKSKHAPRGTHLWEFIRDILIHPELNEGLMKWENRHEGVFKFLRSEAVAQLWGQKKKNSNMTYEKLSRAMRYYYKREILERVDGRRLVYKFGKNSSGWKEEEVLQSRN
# In short: as §1
# CRX = CRX (Homo sapiens, UniProt O43186 1-299); conditions: protein: recombinant; tags: N-terminal GST; dsDNA, one strand shown
# Chain of CRX (O43186 whole entry): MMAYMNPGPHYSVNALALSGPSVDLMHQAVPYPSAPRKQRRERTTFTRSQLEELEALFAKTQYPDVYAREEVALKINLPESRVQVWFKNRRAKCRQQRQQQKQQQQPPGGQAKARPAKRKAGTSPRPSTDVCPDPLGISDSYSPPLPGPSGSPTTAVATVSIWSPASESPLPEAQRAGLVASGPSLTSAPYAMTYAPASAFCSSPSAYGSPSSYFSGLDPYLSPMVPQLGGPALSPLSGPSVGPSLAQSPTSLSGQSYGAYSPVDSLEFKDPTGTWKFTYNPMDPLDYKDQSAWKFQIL
# In short: as §1
# ETV1 = ETV1 (Homo sapiens, UniProt P50549 1-477); conditions: protein: recombinant; tags: N-terminal GST; dsDNA, one strand shown
# Chain of ETV1 (P50549 whole entry): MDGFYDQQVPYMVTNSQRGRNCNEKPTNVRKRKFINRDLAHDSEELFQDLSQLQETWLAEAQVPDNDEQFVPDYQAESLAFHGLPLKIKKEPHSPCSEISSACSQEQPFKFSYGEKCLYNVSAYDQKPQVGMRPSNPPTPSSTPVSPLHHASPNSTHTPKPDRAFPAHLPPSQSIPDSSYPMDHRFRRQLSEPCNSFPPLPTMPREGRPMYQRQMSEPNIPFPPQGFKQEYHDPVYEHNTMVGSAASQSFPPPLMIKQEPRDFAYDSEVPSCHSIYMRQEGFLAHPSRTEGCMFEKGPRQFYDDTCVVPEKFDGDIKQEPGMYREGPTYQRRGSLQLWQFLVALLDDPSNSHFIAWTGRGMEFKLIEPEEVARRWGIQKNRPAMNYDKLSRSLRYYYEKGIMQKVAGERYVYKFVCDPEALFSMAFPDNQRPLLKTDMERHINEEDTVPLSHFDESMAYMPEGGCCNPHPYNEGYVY
# In short: as §1
# ERF = target: T6, ERF (Homo sapiens, UniProt P50548 1-548); conditions: protein: recombinant; tags: N-terminal GST; dsDNA, one strand shown
# T6 sequence: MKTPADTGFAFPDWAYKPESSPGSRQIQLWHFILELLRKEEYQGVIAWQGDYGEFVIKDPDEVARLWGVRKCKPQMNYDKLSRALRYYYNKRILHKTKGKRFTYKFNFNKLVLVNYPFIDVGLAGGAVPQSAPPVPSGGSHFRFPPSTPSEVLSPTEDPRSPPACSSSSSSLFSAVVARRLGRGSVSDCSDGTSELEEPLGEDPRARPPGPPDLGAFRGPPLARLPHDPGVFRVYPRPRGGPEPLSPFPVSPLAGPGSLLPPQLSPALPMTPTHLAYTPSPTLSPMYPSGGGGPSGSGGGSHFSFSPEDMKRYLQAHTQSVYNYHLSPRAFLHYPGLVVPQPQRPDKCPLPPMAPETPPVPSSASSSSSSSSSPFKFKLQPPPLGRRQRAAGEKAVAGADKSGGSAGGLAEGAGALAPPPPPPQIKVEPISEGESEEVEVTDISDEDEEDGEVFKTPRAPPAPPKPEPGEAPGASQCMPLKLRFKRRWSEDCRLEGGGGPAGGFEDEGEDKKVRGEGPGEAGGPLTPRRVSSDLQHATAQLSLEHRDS
# In short: as §1
# ETV3L = target: T7, ETV3L (Homo sapiens, UniProt Q6ZN32 1-361); conditions: protein: recombinant; tags: N-terminal GST; dsDNA, one strand shown
# T7 sequence: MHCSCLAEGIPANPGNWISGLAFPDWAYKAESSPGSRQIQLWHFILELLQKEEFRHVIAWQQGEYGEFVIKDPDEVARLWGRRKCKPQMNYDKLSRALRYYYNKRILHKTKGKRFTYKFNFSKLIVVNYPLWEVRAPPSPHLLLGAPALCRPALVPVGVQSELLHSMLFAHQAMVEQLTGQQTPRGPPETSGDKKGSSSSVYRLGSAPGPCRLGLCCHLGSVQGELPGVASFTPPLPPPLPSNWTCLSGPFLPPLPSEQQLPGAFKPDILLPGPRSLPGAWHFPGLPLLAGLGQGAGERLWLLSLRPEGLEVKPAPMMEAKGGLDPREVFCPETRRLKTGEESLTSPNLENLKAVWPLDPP
# In short: as §1
# ETS2 = target: T8, ETS2 (Homo sapiens, UniProt P15036 1-469); conditions: protein: recombinant; tags: N-terminal GST; dsDNA, one strand shown
# T8 sequence: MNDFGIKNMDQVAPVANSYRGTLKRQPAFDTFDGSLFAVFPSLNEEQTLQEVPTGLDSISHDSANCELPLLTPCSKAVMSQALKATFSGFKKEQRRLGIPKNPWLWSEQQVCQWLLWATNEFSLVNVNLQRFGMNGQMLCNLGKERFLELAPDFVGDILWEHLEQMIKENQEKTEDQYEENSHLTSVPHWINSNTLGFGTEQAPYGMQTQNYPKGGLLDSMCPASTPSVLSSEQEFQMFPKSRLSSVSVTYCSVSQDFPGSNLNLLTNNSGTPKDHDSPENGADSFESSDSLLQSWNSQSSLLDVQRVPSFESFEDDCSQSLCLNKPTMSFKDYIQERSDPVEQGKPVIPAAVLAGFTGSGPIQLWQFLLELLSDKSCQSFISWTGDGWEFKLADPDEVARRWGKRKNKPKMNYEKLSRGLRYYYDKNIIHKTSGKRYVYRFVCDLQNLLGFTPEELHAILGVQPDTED
# In short: as §1
# SPDEF = target: T9, SPDEF (Homo sapiens, UniProt O95238 1-335); conditions: protein: recombinant; tags: N-terminal GST; dsDNA, one strand shown
# T9 sequence: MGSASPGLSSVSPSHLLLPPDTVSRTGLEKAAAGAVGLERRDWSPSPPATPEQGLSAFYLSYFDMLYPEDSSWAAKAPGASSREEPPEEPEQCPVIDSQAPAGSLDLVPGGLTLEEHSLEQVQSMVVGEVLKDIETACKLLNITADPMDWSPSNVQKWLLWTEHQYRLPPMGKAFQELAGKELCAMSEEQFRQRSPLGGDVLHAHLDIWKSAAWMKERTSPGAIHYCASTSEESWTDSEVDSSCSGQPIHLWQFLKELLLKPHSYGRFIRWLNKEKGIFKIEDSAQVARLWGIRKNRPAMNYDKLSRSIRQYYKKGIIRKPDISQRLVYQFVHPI
# In short: as §1
# ETV7 = target: T10, ETV7 (Homo sapiens, UniProt Q9Y603 1-341); conditions: protein: recombinant; tags: N-terminal GST; dsDNA, one strand shown
# T10 sequence: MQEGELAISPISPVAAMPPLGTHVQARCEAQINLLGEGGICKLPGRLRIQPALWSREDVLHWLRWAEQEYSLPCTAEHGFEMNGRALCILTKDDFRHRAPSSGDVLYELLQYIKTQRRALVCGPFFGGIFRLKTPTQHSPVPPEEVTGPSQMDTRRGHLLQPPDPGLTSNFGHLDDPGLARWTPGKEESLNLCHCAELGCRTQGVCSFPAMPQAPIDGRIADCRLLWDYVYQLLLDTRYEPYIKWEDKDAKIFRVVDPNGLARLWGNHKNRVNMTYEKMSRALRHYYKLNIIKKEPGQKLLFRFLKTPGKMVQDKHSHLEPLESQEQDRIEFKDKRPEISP
# In short: as §1
# ELF5 = target: T11, ELF5 (Homo sapiens, UniProt Q9UKW6-2 1-255); conditions: protein: recombinant; tags: N-terminal GST; dsDNA, one strand shown
# T11 sequence: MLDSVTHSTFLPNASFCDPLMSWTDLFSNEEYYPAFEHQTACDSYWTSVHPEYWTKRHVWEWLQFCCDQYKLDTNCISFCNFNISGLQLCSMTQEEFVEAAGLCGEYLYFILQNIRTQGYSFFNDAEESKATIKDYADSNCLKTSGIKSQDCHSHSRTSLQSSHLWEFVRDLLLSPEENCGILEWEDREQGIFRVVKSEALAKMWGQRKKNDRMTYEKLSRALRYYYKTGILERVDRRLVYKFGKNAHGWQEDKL
# In short: as §1
# ETV3 = target: T12, ETV3 (Homo sapiens, UniProt P41162-2 1-143); conditions: protein: recombinant; tags: N-terminal GST; dsDNA, one strand shown
# T12 sequence: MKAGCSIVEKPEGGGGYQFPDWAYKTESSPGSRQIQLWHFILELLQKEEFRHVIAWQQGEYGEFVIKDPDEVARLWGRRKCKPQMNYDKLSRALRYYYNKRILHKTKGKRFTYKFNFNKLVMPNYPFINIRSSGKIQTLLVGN
# In short: as §1
# ETV6 = ETV6 (Homo sapiens, UniProt P41212 1-452); conditions: protein: recombinant; tags: N-terminal GST; dsDNA, one strand shown
# Chain of ETV6 (P41212 whole entry): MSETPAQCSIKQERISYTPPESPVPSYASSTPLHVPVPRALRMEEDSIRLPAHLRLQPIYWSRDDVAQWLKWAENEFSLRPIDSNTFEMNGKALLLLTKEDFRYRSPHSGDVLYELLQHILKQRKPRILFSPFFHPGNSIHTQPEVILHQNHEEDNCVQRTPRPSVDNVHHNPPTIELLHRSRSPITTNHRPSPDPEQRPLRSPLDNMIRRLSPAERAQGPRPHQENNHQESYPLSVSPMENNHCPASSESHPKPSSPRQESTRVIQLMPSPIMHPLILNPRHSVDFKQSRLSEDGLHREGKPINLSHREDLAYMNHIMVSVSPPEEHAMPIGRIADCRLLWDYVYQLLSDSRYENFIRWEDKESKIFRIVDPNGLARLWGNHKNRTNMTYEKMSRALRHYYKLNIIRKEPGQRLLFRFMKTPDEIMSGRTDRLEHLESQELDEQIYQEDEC
# In short: as §1
sequence,measurement,setting,value
ATTGCC,binding signal,FEV,"1.25 fold enrichment (6-mer frequency, TF over GST control)"
same,binding signal,ETV5,"1.28 fold enrichment (6-mer frequency, TF over GST control)"
same,binding signal,HSF1,"1.09 fold enrichment (6-mer frequency, TF over GST control)"
same,binding signal,SPIC,"1.29 fold enrichment (6-mer frequency, TF over GST control)"
same,binding signal,ELF4,"1.3 fold enrichment (6-mer frequency, TF over GST control)"
same,binding signal,ELK4,"1.14 fold enrichment (6-mer frequency, TF over GST control)"
same,binding signal,ETV2,"1.12 fold enrichment (6-mer frequency, TF over GST control)"
same,binding signal,ELF3,"1.24 fold enrichment (6-mer frequency, TF over GST control)"
same,binding signal,CRX,"1.09 fold enrichment (6-mer frequency, TF over GST control)"
same,binding signal,ETV1,"1.2 fold enrichment (6-mer frequency, TF over GST control)"
same,binding signal,ERF,"1.15 fold enrichment (6-mer frequency, TF over GST control)"
same,binding signal,ETV3L,"1.34 fold enrichment (6-mer frequency, TF over GST control)"
same,binding signal,ETS2,"1.25 fold enrichment (6-mer frequency, TF over GST control)"
same,binding signal,SPDEF,"1.18 fold enrichment (6-mer frequency, TF over GST control)"
same,binding signal,ETV7,"1.22 fold enrichment (6-mer frequency, TF over GST control)"
same,binding signal,ELF5,"1.22 fold enrichment (6-mer frequency, TF over GST control)"
same,binding signal,ETV3,"1.31 fold enrichment (6-mer frequency, TF over GST control)"
same,binding signal,ETV6,"1.26 fold enrichment (6-mer frequency, TF over GST control)"
